This note sets out measurements from PubChem BioAssay (EPA / NIEHS).

“And” between values parts separate entries of the source, which are not always exact repeats. Identical values can stand only once. A structure can be active in one record and inactive in another. The source made the active and inactive calls. The calls were made as follows: active = hit-call score of the fitted dose curve at least 0.9, where 1 is the maximum; inactive = score below 0.9.

Read-out in assay [1]: Human Leukocyte Antigen - DR isotype (HLADR), HLA-DRA (gene 3122)
The assay can be described thus: BSK_CASM3C_HLADR: BioMAP Diversity Plus: CASM3C Assay for Human Leukocyte Antigen - DR isotype (HLADR) Biomarker Activity (AID 2283043).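 Also: cell-surface HLA-DR protein level quantified by ELISA.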 The settings on record: primary human coronary artery smooth muscle cells; actives raise or lower the signal.

Read-out in assay [2]: Macrophage colony-stimulating factor (MCSF), CSF1 (gene 1435)
In words: BSK_CASM3C_MCSF: BioMAP Diversity Plus: CASM3C Assay for Macrophage colony-stimulating factor (MCSF) Biomarker Activity (AID 2283044).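 Also: M-CSF protein amount quantified by ELISA after 24 h exposure.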 The settings on record: primary human coronary artery smooth muscle cells; actives raise or lower the signal.

Read-out in assay [3]: Low-density lipoprotein receptor (LDLR), LDLR (gene 3949)
In words: BSK_CASM3C_LDLR: BioMAP Diversity Plus: CASM3C Assay for Low-density lipoprotein receptor (LDLR) Biomarker Activity (AID 2283045).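 Also: LDLR protein level on the cell surface quantified by ELISA.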 The settings on record: primary human coronary artery smooth muscle cells; actives raise or lower the signal.

Read-out in assay [4]: Monocyte Chemoattractant Protein-1 (MCP1), CCL2 (gene 6347)
In words: BSK_CASM3C_MCP1: BioMAP Diversity Plus: CASM3C Assay for Monocyte Chemoattractant Protein-1 (MCP1) Biomarker Activity (AID 2283046).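 Also: MCP-1 level quantified by ELISA 24 h after dosing.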 Conditions: primary human coronary artery smooth muscle cells; actives raise or lower the signal.

Assay [5] can be described thus: BSK_CASM3C_Proliferation: Cell Proliferation Assessment in the BioMAP Diversity Plus: CASM3C Assay (AID 2283047).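 Also: sulforhodamine B total protein stain as relative cell number at 560 nm; sub-confluent cells exposed 48 h before staining; fitted both ways against DMSO so gain or loss of cell number.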 The settings on record: primary human coronary artery smooth muscle cells.
Read-out in assay [6]: Monokine induced gamma interferon (MIG), CXCL9 (gene 4283)
In words: BSK_CASM3C_MIG: BioMAP Diversity Plus: CASM3C Assay for Monokine induced gamma interferon (MIG) Biomarker Activity (AID 2283048).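 Also: MIG protein level measured by ELISA.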 Conditions: primary human coronary artery smooth muscle cells; actives raise or lower the signal.

Read-out in assay [7]: serum amyloid A (SAA), SAA1 (gene 6288)
The assay can be described thus: BSK_CASM3C_SAA: BioMAP Diversity Plus: CASM3C Assay for serum amyloid A (SAA) Biomarker Activity (AID 2283049).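 Also: SAA protein level quantified by ELISA.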 Conditions: primary human coronary artery smooth muscle cells; actives raise or lower the signal.

Assay [8] in a line: BSK_CASM3C_SRB: Viability Assessment in the BioMAP Diversity Plus: CASM3C Assay (AID 2283050).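 Also: total protein by SRB staining as cytotoxicity measure in parallel cultures; cells exposed to compound for 24 h.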 Conditions: primary human coronary artery smooth muscle cells.
Read-out in assay [9]: Thrombomodulin, THBD (gene 7056)
The assay can be described thus: BSK_CASM3C_Thrombomodulin: BioMAP Diversity Plus: CASM3C Assay for Thrombomodulin Biomarker Activity (AID 2283051).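 Also: thrombomodulin protein level measured by ELISA 24 h after dosing.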 Conditions: primary human coronary artery smooth muscle cells; actives raise or lower the signal.

Read-out in assay [10]: Tissue Factor, F3 (gene 2152)
In words: BSK_CASM3C_TissueFactor: BioMAP Diversity Plus: CASM3C Assay for Tissue Factor Biomarker Activity (AID 2283052).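 Also: cell surface tissue factor protein level read by ELISA.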 The settings on record: primary human coronary artery smooth muscle cells; actives raise or lower the signal.

Take `O=c1n(CC2CO2)c(=O)n(CC2CO2)c(=O)n1CC1CO1` (stereo unspecified): the concentration at half-maximal activity (AC50) in assay [1] is 15.3 µM (active); in [5], 1.85 µM (active). For the same compound, the outcome in [2], in assay [3], in assay [4], in assay [6], in [7] and in [8] was inactive. Also, the result in assay [9] and in [10] was inactive.
For the compound `CC(C)(O)c1coc(S(=O)(=O)NC(=O)Nc2c3c(cc4c2CCC4)CCC3)c1`, the outcome in [1], in [2], in assay [3], in [4], in assay [5] and in [6] was inactive. In addition, the outcome in assay [7], in [8], in [9] and in assay [10] was inactive.
For the compound `CCCN(C1CCN(C(=O)C2CCNCC2)CC1)[C@@H]1CCc2ccc(OC)cc2C1`, the outcome in [1], in assay [2], in [4], in assay [5], in assay [6] and in assay [7] was inactive. Moreover, the outcome in [8], in assay [9] and in [10] was inactive. Further, the concentration at half-maximal activity (AC50) in [3] is 35 µM (active).
Take `Nc1nc2ncc(CNc3ccc(C(=O)N[C@@H](CCC(=O)O)C(=O)O)cc3)nc2c(=O)[nH]1`: the outcome in assay [1], in assay [2], in assay [3], in assay [4], in assay [5] and in assay [6] was inactive. Further, the outcome in [7], in assay [8], in [9] and in assay [10] was inactive.
As to `Cc1ccc(N)cc1O`, the result in assay [1], in [2], in assay [3], in assay [4], in assay [5] and in assay [6] was inactive. The result in [7], in assay [8] and in [10] was inactive. Besides, the AC50 in [9] was 11.2 µM (active).
`CCCCC(CC)COC(=O)CCCCCCCCC(=O)OCC(CC)CCCC` (stereo unspecified): the outcome in [1], in [2], in [3], in assay [4], in assay [6] and in [7] was inactive. The outcome in [8], in assay [9] and in [10] was inactive. Moreover, the AC50 in [5] was 7.33 µM (active).
Take `CCC(C)(C)C(=O)O[C@H]1C[C@@H](C)C=C2C=C[C@H](C)[C@H](CC[C@@H]3C[C@@H](O)CC(=O)O3)[C@H]21`: the AC50 was 20 µM (active) in assay [1]; 20 µM (active) in assay [2]; 20 µM (active) in assay [3]; 32.3 µM (active) in assay [4]; 2.18 µM (active) in assay [5]; 18.3 µM (active) in assay [8]. In addition, the results for the half-maximal activity concentration (AC50) in assay [9] and in assay [10] were 0.336 µM (active) and 3.97 µM (active), respectively. The outcome in [6] and in [7] was inactive.
As to `On1ccccc1=S`, the half-maximal activity concentration (AC50) in [1] is 27.7 µM (active); in assay [2], 33.7 µM (active); in assay [3] it was 11.7 µM (active); in assay [4], 32.1 µM (active); in assay [5], 6.45 µM (active); in assay [8], 26.8 µM (active). In assay [9], the AC50 was 0.878 µM (active). For the same compound, the outcome in assay [6], in [7] and in [10] was inactive.
`COc1ccc(/C=C/S(=O)(=O)NC(=O)c2ccc(C)cc2Cl)cc1`: the result in assay [1], in assay [2], in assay [3], in assay [4], in assay [6] and in [7] was inactive. Besides, the result in [8], in [9] and in [10] was inactive. Further, the AC50 in assay [5] is 18.9 µM (active).
For the compound `Nc1ccc(Nc2ccccc2)cc1`, the result in assay [1], in [2], in assay [3], in assay [4], in assay [6] and in assay [7] was inactive. Moreover, the result in assay [8] and in [10] was inactive. Further, the AC50 in assay [5] was 20 µM (active); in assay [9] it was 3.23 µM (active).
In the case of `O=c1[nH]c2ccc(S(=O)CCN3CCC(Cc4ccc(F)cc4)CC3)cc2o1` (stereo unspecified), the result in [1], in assay [2], in assay [3], in assay [4], in [5] and in assay [6] was inactive. In addition, the outcome in [7], in [8], in [9] and in assay [10] was inactive.
As for `Cn1cnc([N+](=O)[O-])c1Sc1ncnc2nc[nH]c12`, the AC50 in assay [1] was 11.3 µM (active); in assay [5], 10.2 µM (active) and 12 µM (active) and 4.25 µM (active). Further, the outcome in assay [1], in [2], in assay [3], in [4], in assay [6] and in assay [7] was inactive. The outcome in assay [8], in [9] and in [10] was inactive.
Regarding `CC(C)CCO`, the outcome in [1], in assay [2], in assay [3], in [4], in [5] and in assay [6] was inactive. Further, the outcome in assay [7], in [8], in assay [9] and in assay [10] was inactive.
For the compound `COc1ccc(-n2nc(C(F)F)cc2-c2ccc(S(C)=O)cc2)cc1` (stereo unspecified), the outcome in assay [1], in assay [2], in assay [3], in assay [4], in assay [5] and in assay [6] was inactive. The outcome in assay [7], in [8], in assay [9] and in [10] was inactive.
In the case of `O=C1OC(=O)C2C3C=CC(C3)C12` (stereo unspecified), the result in assay [1], in [2], in assay [3], in assay [4], in [5] and in assay [6] was inactive. For the same compound, the result in [7], in [8], in assay [9] and in [10] was inactive.
On to `Fc1ccccc1[C@@H](F)COC1CCC(Nc2ncnc3[nH]ncc23)CC1` (stereo partly specified), for which the figures for the AC50 in [1] and in assay [5] were 6.88 µM (active) and 29.2 µM (active), respectively. In addition, the outcome in [2], in [3], in [4], in assay [6], in [7] and in assay [8] was inactive. Further, the result in [9] and in assay [10] was inactive.
Regarding `COCCOCCOCCOC`, the outcome in assay [1], in assay [2], in assay [3], in assay [4], in assay [5] and in assay [6] was inactive. The outcome in assay [7], in assay [8], in assay [9] and in assay [10] was inactive.
Turning to `CNS(=O)(=O)c1cc(C(=O)N2CCC(CCN3C4CCC3CC(n3c(C)nc5ccccc53)C4)(c3cccc(F)c3)CC2)c(Cl)cc1F` (stereo unspecified), the figures for the AC50 in assay [1], in assay [3] and in assay [5] were 28.5 µM (active), 5.4 µM (active) and 13.5 µM (active), respectively. Further, the outcome in assay [2], in [4], in assay [6], in assay [7], in assay [8] and in assay [9] was inactive. For the same compound, the result in [10] was inactive.
Turning to `O=C(O)c1cccc(N(Cc2cccnc2)c2ccc(OC(F)F)c(OC(F)F)c2)c1`, the half-maximal activity concentration (AC50) is 8.72 µM (active) in assay [1], 11.7 µM (active) in [2] and 6.98 µM (active) in assay [5]. Also, the outcome in assay [3], in assay [4], in [6], in assay [7], in [8] and in assay [9] was inactive. In [10], the result was inactive.
As to `CCCCCCCCCCCCCCCO`, the result in [1], in assay [2], in assay [4], in [6], in [7] and in assay [8] was inactive. The outcome in assay [9] and in [10] was inactive. The AC50 is 31.9 µM (active) in [3] and 20 µM (active) in assay [5].
With `COCCOc1cc2cc(C(=O)NC3CCN(C(C)C)CC3)n(CC(=O)Nc3ccc(Cl)cn3)c2cn1`, the result in assay [1], in [2], in assay [3], in [4], in assay [5] and in [6] was inactive. In addition, the result in assay [7], in assay [8], in assay [9] and in assay [10] was inactive.

In general, AC50 refers to the midpoint of the concentration-response curve, whichever way the signal moves.
